# MARV entry inh: qHTS for inhibitors of binding or entry into cells for Marburg Virus | Marburg virus pseudotyped entry inhibition, cell reporter | Potency, µM (top dose mostly 37.8 µM), without a hit: top-dose activity change, negative = inhibition, actives largely listed as inhibitors | 300,000 compounds, 1.8% hits; calls by dose curve; tested in HEK293 cells; note: potency is the fitted concentration of half-maximal effect
# LASV entry inh: qHTS for Inhibitors of binding or entry into cells for Lassa Virus | Lassa virus pseudotype entry inhibition, cell reporter | Potency, µM (doses to about 37.9 µM), for inactives: at the top dose activity change, negative = inhibition, actives largely listed as inhibitors | 300,000 compounds, 1.2% hits | AID 540256, 2011; calls by dose curve; tested in HEK293 cells; note: potency is the fitted concentration of half-maximal effect; nearly all actives have a fitted effect of over 50% in size
# VACV Venus inh: qHTS for Stage-Specific Inhibitors of Vaccinia Orthopoxvirus: Venus Reporter Primary qHTS. 330,000 compounds, 0.46% hits. Vaccinia virus Venus reporter expression, fluorescence. AID 720580, 2013. Potency, µM (series often up to 36.5 µM), inactives show top-dose activity change, negative = inhibition, actives largely listed as inhibitors; calls by dose curve; tested in A549 cells; note: potency is the fitted concentration of half-maximal effect; nearly all actives have a fitted effect of over 30% in size
# VACV mCherry inh: qHTS for Stage-Specific Inhibitors of Vaccinia Orthopoxvirus: mCherry Reporter Primary qHTS. Vaccinia virus mCherry reporter infection, fluorescence. AID 720579, 2013. Potency, µM (series often up to 36.5 µM), inactives show top-dose activity change, negative = inhibition, most hits filed as inhibitors. 310,000 compounds, 0.63% hits; calls by dose curve; tested in A549 cells; note: potency is the fitted concentration of half-maximal effect; nearly all actives have a fitted effect of over 35% in size
# FMDV inh: High Throughput Screening for Foot and Mouth Disease Virus Antivirals | FMDV antiviral cell-based qHTS | Potency, µM (top dose mostly 57.9 µM), inactives show at the highest dose activity change, negative = inhibition, most hits filed as inhibitors | 410,000 compounds, 1.2% hits | AID 1159524, 2015; calls by dose curve; tested in HEK293T cells; note: read-out not given here; potency is the fitted concentration of half-maximal effect; nearly all actives have a fitted effect of over 45% in size
# HCMV antiviral: qHTS Assay for inhibitors of the human cytomegalovirus (HCMV). activity change, negative = inhibition, % at 57.5 µM. 410,000 compounds, 4.5% hits. HFF cells, HCMV-luciferase reporter, 72 h; hits give low values; in the data active = activity change below about -60%; inconclusive = no clear call, values can overlap the other calls; inactive = above about -39%
#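 Compounds were evaluated in HFFs infected with an HCMV luciferase reporter virus (MOI 1 PFU/cell). Luciferase in lysates collected 72 h post infection served as the replication measure.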
# * = called active by the depositor; i = inactive; ? = inconclusive; . = no result given; ! = repeats disagree; [ ] = dose if it differs, or a comment. A selection: hits, their analogues and other compounds. The true share with any hit is near 6.5%. % is set by controls: 0 for no effect and ±100 for the full control effect.
SMILES,MARV entry inh,LASV entry inh,VACV Venus inh,VACV mCherry inh,FMDV inh,HCMV antiviral
CC(=O)c1c(C)[nH]c(C(=O)COc2cc(C)cc(C)c2)c1C,?,2%,.,.,-14%,-62*
CCc1ccc(-n2c(SCc3nc(-c4cc(OC)ccc4OC)no3)nnc2-c2ccccc2)cc1,?,?,-11%,-16%,-13%,?
C=CCNc1nc(Cl)nc(Nc2cc(Cl)ccc2OC)n1,13µM*,3%,-4%,-14%,-12%,-28
CC(=O)Nc1cccc(S(=O)(=O)N2CCCCCC2)c1,-28%[46.1 µM],-5%,-6%,i,9%,-100*
CC(C)c1nc2sc3c(SCC(=O)NCc4ccco4)ncnc3c2c2c1CCC2,?,?,14µM*,.,?,12
O=C(Cn1c2ccc(F)cc2c2nc3n(c(=O)c21)CCS3)Nc1ccc(Cl)cc1F,?,-12%,-6%,-2%,?,?
c1ccc2c(c1)ncn2CCn1cnc2ccccc21,2%,2%,.,.,-5%,-18
Cn1ncc(S(=O)(=O)Cc2ccccc2)c(Br)c1=O,-18%,9.2µM*,.,.,.,.
COc1ccc(C2C(C#N)=C(N)OC3=C2C(=O)CC(C)(C)C3)cc1OC (configuration not stated),3%,?,-2%,-6%,-7%,?
O=C(Nc1ccc(-c2csc(-c3ccccc3)n2)cc1)c1ccccc1,?,?,.,.,0%,-101*
Cc1ccc2c(c1)c(Sc1ccccc1)c(CC(=O)O)n2C,9%,6%,-4%,-13%,-5%,-15
CCN(Cc1ccccc1)C(c1ccc(Cl)cc1)c1nnnn1C(C)(C)C (configuration not stated),?,?,2%,.,?,-97*
COc1ccc(CNC(=O)c2cccc(N3CCCS3(=O)=O)c2)cc1OC,?,-15%[46.1 µM],-27%[7.34 µM],-22%[7.34 µM],?,-85*
CCOC(=O)c1c(NC(=O)Nc2ccc(F)cc2)sc(C(=O)N(C)C)c1C,28%[46.1 µM],19%[46.1 µM],-1%,-6%,-2%,3
COc1ccc(OC(=O)N2C/C(=C/c3ccccc3)C(=O)/C(=C\c3ccccc3)C2)cc1,?,7.1µM*,-5%,-7%,32µM*,-97*
COC(=O)c1cccc(NC(=O)NC(=O)c2ccc(Cl)cc2)c1,?,?,-5%,i,32%,36
O=C(O)CCn1c2c(c3ccccc31)CCCC2,23%,-4%,.,.,-17%,14
Cc1nc2c(=O)n(C)c(=O)nc-2n(C)n1,0.89µM*,0.56µM*,0.5µM*,?,2.8µM*,-103*
O=S(=O)(c1ccc(Br)cc1)c1nnn2c1nc(NCc1cccs1)c1sccc12,.,1%[46.1 µM],-29%,-20%,0%,10
CCC[C@H]1[C@@H](NS(=O)(=O)c2ccc(Br)cc2)CC[C@@]23CCCN2C(=O)CCC[C@@H]13,.,.,.,.,.,29
Cc1ccc(OCCCCN2CCCCC2)c(C)c1,.,.,.,.,-8%,10
O=C(CN1C(=O)/C(=C/c2ccc(C(F)(F)F)cc2)Sc2ccccc21)NCCCN1CCOCC1,.,.,.,.,-10%,-39
Cc1ccc(CNC(=O)C(=O)NCC(c2cccs2)S(=O)(=O)c2ccccc2)cc1 (configuration not stated),.,?,-8%,i,-23%,?
COc1ccccc1CNC(=O)C(=O)NCC(c1ccco1)S(=O)(=O)c1ccc(C)cc1 (configuration not stated),.,-18%[46.1 µM],-26%,-19%,?,-12
CC(=O)CC1OC(=O)C(Br)=C1NCc1ccccc1 (configuration not stated),18µM*,?,-8%,i,.,?
SMILES,MARV entry inh,LASV entry inh,VACV Venus inh,VACV mCherry inh,FMDV inh,HCMV antiviral
CC(=O)c1c(C)[nH]c(C(=O)Nc2ccc(C)cn2)c1C,2µM*,2.1µM*,-16%,i,-85%,?
COc1cc(C(=O)OCCN2CCOCC2)cc(OC)c1OC,-1%,9%,-8%,-1%,.,48
Cc1cc(C)c(S(=O)(=O)Nc2ccc3c(c2)CCC3)c(C)c1,7.3µM*,?,-16%,i,80%,-85*
C=CCN1C[C@@H](C)N([C@H](c2ccc(C(=O)N(CC)CC)cc2)c2cccc(OC)c2)C[C@@H]1C,16µM*,?,.,.,.,.
Cc1cccc(CCNC(=O)c2ccc3c(c2)N(Cc2ccccc2F)C(=O)c2ccccc2S3)c1,.,-8%[46.1 µM],-14%,i,0%,?
COc1cc(/C=C/C(=O)c2ccc3c(c2)OCCO3)cc(Br)c1OCC(=O)N(C)C,?,-23%,?,2.8µM*,7.9µM*,-97*
CC(C)CNC(=O)Cn1c(=O)c2c(ncn2CC(C)C)n(Cc2ccccc2)c1=O,-7%[46.1 µM],?,0%,0%,18%,-67*
COc1ccc(NC(=O)Cn2ncc3c(C)n(Cc4cccc(Cl)c4)c(C)c3c2=O)cc1,?,13%[46.1 µM],-8%,-16%,-20%,10
CCN(CC)C(=O)C1CCN(S(=O)(=O)c2ccc3oc4ccccc4c3c2)CC1,?,-27%,?,-24%,.,-70*
CN(Cc1ccccc1)c1nc2c(S(=O)(=O)c3ccccc3)nnn2c2ccsc12,.,30%[46.1 µM],-30%,?,-2%,5
CCOc1ccc(CNC(=O)c2ccc(NC(=O)N3CCSc4ncccc43)cc2)cc1OC,.,1%[46.1 µM],-9%,-6%,-22%,0
O=C(CSc1cccc(C(F)(F)F)c1)NCc1ccccc1,-2%,?,-12%,-9%,-11%,-73*
COc1cc(/C=C2\SC(=S)N(CCC(=O)Nc3cccc(O)c3)C2=O)cc(OC)c1OC,?,?,-11%,-7%,20µM*,-39
Cc1nn(C)cc1C(=O)Nc1c(C)nn(Cc2ccccc2Cl)c1C,?,0%,-7%,-21%,-1%,-80*
COc1cccc2c1C(=O)/C(=C\c1ccc(N(C)C)cc1)C2,.,.,213%,-24%,.,.
CCc1ccc(S(=O)(=O)Nc2ccc(O)c3c(=O)cc(-c4ccccc4Cl)oc23)cc1,.,.,-30%,-9%,36%,-34
CC(C)(C)c1ccc(C(=O)Nc2nnc3n2CCS3)cc1,.,?,-15%,-17%,16%,-84*
CCOC(=O)N1CCN(c2ncc3c(n2)CC(c2ccc(OC)c(OC)c2)CC3=O)CC1 (configuration not stated),-17%[46.1 µM],-3%[46.1 µM],-12%,-20%,14µM*,-9
CCN(CC)c1ccc2c(O)cc(=O)oc2c1,15%[46.1 µM],24%,-7%,i,0%,20
CC(C)NC[C@@H](O)COc1cccc2ccccc12,18µM*,.,-14%,-6%,-11%,?
Cc1cc(NC(=O)c2ccc(Br)o2)ccc1NC(=O)c1ccco1,27%[46.1 µM],20%[46.1 µM],4%,-6%,23%,-89*

# From PubChem BioAssay
